High-throughput results deposited in PubChem BioAssay by National Center for Advancing Translational Sciences (NCATS).
a7 integrin act = activates integrin-mediated alleviation for muscular dystrophy; 0.064% of 350,000 active; Potency, µM (highest dose often 38.3 µM), for inactives: top-dose activation, most hits filed as activators; alpha7betagal myoblasts, beta-gal FDG fluorescence, 48 h;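 note: potency is the fitted concentration of half-maximal effect; 100% = response of the positive control SU9516; nearly all actives have a fitted effect of over 60% in size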
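Alpha7betagal+/- myoblasts (passage 13) were plated 16-24 hr, then exposed to compounds (1:260 dilution of DMSO stock) for 48 hours at 37C. After MPER lysis, β-galactosidase reporter activity was read as FDG fluorescence (ex 480/em 540) after 30 minutes.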
Giardia kill = kills Giardia lamblia; activity change, % at 7.66 µM, hits read low; Giardia lamblia trophozoite viability; 0.15% of 340,000 active; in the data active = activity change below about -80%; inconclusive = between about -30% and that limit;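 note: parasites exposed to compound for two days anaerobically before the ATP read; % is set by controls: 0 for no effect and ±100 for the full control effect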
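Luminescence from cellular ATP indicates surviving trophozoites (100 cells/well) following 48 hrs anaerobic compound treatment at 37 deg C; signal develops 15-30 min at room temperature.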
RORg inh = blocks mouse ROR gamma transcriptional activity. AID 2551. Drosophila S2 Gal4-RORgamma UAS-luciferase reporter, 20 h. Potency, µM (series often up to 53.6 µM), without a hit: top-dose activity change, negative = inhibition, hits mostly inhibitors. P51450. 5.4% of 310,000 active; note: potency is the fitted concentration of half-maximal effect; % is set by controls: 0 for no effect and ±100 for the full control effect; nearly all actives have a fitted effect of over 60% in size
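Using a luciferase readout, inhibitors were identified by reduced reporter activity in Drosophila cells coexpressing a copper-inducible Gal4–ROR gamma fusion and UAS-driven Photinus luciferase, incubated 20 hr after 700 uM copper sulfate.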
ERG-DNA inh = blocks human ERG Ets domain binding to DNA. P11308. fluorescence polarization, His-ERG Ets domain / labelled DNA. Potency, µM (highest dose often 76.9 µM), for the others: top-dose FP activity, negative = inhibition, usual class: inhibitors. 0.028% of 370,000 active. AID 624246; active = well fitted inhibition curve with a large enough effect in the polarisation, with a control signal flat; inconclusive = small, poorly fitted or top-dose-only effect, or effect the other way, or a change in a side signal; inactive = no such curve, though single readings can be large or run the other way; the % refers to the polarisation;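 note: polarization taken with two DNA probes labelled with fluorescein and Texas red; potency is the fitted concentration of half-maximal effect; % of control where 0% means no effect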
Target sequence (P11308 whole entry, looked up, the tested form may be a part): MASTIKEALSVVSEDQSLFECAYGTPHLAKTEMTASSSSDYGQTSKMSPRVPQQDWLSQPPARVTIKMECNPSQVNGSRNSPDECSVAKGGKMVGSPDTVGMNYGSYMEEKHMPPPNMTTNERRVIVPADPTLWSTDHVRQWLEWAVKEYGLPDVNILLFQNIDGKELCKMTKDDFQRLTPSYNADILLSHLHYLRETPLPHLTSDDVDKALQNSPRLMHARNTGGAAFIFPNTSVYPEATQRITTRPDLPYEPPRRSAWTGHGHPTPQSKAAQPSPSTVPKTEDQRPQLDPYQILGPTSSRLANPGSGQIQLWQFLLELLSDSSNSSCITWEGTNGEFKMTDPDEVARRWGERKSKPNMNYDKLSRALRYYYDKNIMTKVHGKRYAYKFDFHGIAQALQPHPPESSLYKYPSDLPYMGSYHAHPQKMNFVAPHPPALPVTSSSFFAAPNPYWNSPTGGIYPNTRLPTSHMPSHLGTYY
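His-tagged ERG Ets domain (1 uM in the protein solution; 300mM KCl, 50mM Tris-HCl, 1mM EDTA, 1mM DTT, pH 7.5) received compound, then a probe mix of 5 nM fluorescein-DNA and 100nM Texas-615-DNA. Fluorescence polarization was read for both dyes.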
VP16 counter = counter-screen for ROR gamma inhibitors: Gal4-VP16 reporter; Drosophila S2 Gal4-VP16 UAS-luciferase, luminescence, 20 h; Potency, µM (series often up to 53.6 µM), without a hit: at the highest dose activity, negative = inhibition, actives largely listed as inhibitors; 3.5% of 310,000 active; AID 2546;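 note: Gal4-VP16 expression switched on by copper sulfate through the metallothionein promoter; potency is the fitted concentration of half-maximal effect; % is set by controls: 0 for no effect and ±100 for the full control effect; nearly all actives have a fitted effect of over 50% in size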
Starred values were filed as active, the others as inactive; [ ] = another dose, or the depositor's remark. Many of the other results were omitted from the sample, so hits are more common in it than they were. Unless noted, calls come from the whole dose curve; as a rule, active = well fitted curve in the direction sought with a large enough effect; inconclusive = small, poorly fitted or top-dose-only effect, or another doubt; inactive = no such curve, though single readings can be large; an effect the other way counts as inactive or inconclusive.

Screening CCCN(CC1CC1)C(=S)NC(=O)c1ccccc1C returned a7 integrin act 2%.
Screening COc1ccc2nc(-n3c(C)ccc3C)sc2c1 returned a7 integrin act 1%, Giardia kill -4, RORg inh 9% and VP16 counter 2%.
Screening CC(=O)N1CCc2cc(Br)cc(S(=O)(=O)CCC(=O)Nc3ccc(C)cc3Cl)c21 returned ERG-DNA inh -9%.
Screening Cc1cc2c(cc1NS(=O)(=O)c1ccc(F)cc1)n(C)c(=O)c(=O)n2C returned ERG-DNA inh -1%.
For CCOCCCNC(=S)Nc1cc(OCC)c(NC(=O)c2ccco2)cc1OCC the results were a7 integrin act 4%, Giardia kill -3, RORg inh 7.9µM*, ERG-DNA inh 2% and VP16 counter -4%.
Cc1ccc(/C=N/NC(=O)c2ccc(Br)o2)s1 was read as a7 integrin act -14%, Giardia kill -17, RORg inh 8.9µM*, ERG-DNA inh -11% and VP16 counter 10µM*.
`CCN(c1ccc(C)cc1C)S(=O)(=O)c1nnc(NC(=O)C(C)(C)C)s1` gave a7 integrin act 21%, Giardia kill -4, RORg inh -14%, ERG-DNA inh -5% and VP16 counter -2%.
`CCC1CCc2nc3sc(C(=O)Nc4ccc(F)cc4F)c(N)c3cc2C1` (stereo not drawn) gave ERG-DNA inh 6%.
For O=C(c1ccco1)N1CCN(Cc2nnc(-c3cccc(Br)c3)o2)CC1 the results were a7 integrin act -2%, Giardia kill 56, RORg inh -9%, ERG-DNA inh 3% and VP16 counter -14%.
O=C(N/N=C/c1ccc2c(c1)OCO2)c1sc2cc(Cl)ccc2c1Cl was read as a7 integrin act -7%, Giardia kill -16, RORg inh -26%[10 µM], ERG-DNA inh -9% and VP16 counter -8%.
For CCNc1ccccc1 the results were RORg inh 7% and VP16 counter -5%.
Screening COc1ccc(CCNC(=O)c2oc3ccccc3c2C)cc1 returned a7 integrin act 5%, Giardia kill -6 and ERG-DNA inh -4%.
CCOC(=O)c1cnc(-n2nc(C)cc2C)nc1Nc1ccc(O)cc1 was read as a7 integrin act 0%, Giardia kill -10, RORg inh -41%, ERG-DNA inh -4% and VP16 counter -4%.
For Nc1c(Cl)nc(-c2ccccc2)nc1Cl the results were a7 integrin act -7%, Giardia kill -20, RORg inh -43%, ERG-DNA inh 1% and VP16 counter 1%.
For C/C(=N\NC(=S)NCCc1ccccc1)c1ccc(Cl)cc1Cl the results were a7 integrin act -21%, Giardia kill 6, RORg inh 1.8µM*, ERG-DNA inh -16% and VP16 counter 6.3µM*.
For COc1cc(-c2nc3ccccn3c2/N=C/c2ccccc2)ccc1O the results were a7 integrin act -40%, Giardia kill -4, RORg inh 13µM* and VP16 counter -5%.
For COc1ccc(-c2nnc(SCC(=O)c3cc(C)n(Cc4cccs4)c3C)o2)cc1 the results were a7 integrin act 26%, Giardia kill 10, RORg inh -4%, ERG-DNA inh 11% and VP16 counter -3%.
COc1ccccc1/C=C/C=N/n1c(-c2ccco2)n[nH]c1=S was read as a7 integrin act 3%, Giardia kill 1, RORg inh 0.63µM*, ERG-DNA inh -9% and VP16 counter 2%.
For CC1=NN(c2ccccc2)C(=O)C1C=Nc1ccccc1O (stereo not drawn) the results were a7 integrin act -36%, Giardia kill -10, RORg inh 2µM*, ERG-DNA inh -4% and VP16 counter 4.5µM*.
Screening CCOC(=O)c1cnc(-n2nc(C)cc2C)nc1NC1CCCCC1 returned a7 integrin act inconclusive, Giardia kill 6, RORg inh 0.35µM*, ERG-DNA inh -2% and VP16 counter 1.1µM*.
For CC1CCCCC1NC(=S)Nc1ccc(Cl)cc1Cl (stereo not drawn) the results were a7 integrin act 5%, Giardia kill 12, RORg inh 3.5µM*, ERG-DNA inh inconclusive and VP16 counter inconclusive.
`O=C(Nc1nc2ccccc2n1CCN1CCOCC1)c1ccc(Cn2cc([N+](=O)[O-])cn2)o1` gave a7 integrin act -27%, Giardia kill 25, RORg inh 11µM*, ERG-DNA inh 0% and VP16 counter inconclusive.
`O=C(NCCc1ccccc1)c1ccc2c(c1)N(Cc1ccc(Cl)cc1)C(=O)CS2` gave ERG-DNA inh 2%.
For O=S(=O)(NCc1ccccn1)c1cc(Cl)ccc1Cl the results were a7 integrin act 10%, Giardia kill -16, RORg inh 8.9µM*, ERG-DNA inh -2% and VP16 counter 10µM*.
For CCC/C=C/c1ccc(CN2C(C(C)C)C(=O)N(Cc3cn(CCC4OCCO4)nn3)CCS2(=O)=O)cc1 (stereo not drawn) the results were a7 integrin act -32%.
C/C(=N\NC(=O)c1cc2ccccc2cc1O)c1cc2ccccc2o1 was read as a7 integrin act -23%, Giardia kill 5, RORg inh 10µM*, ERG-DNA inh 18% and VP16 counter inconclusive.
`COCCN1CCN(C(=O)c2cc(COc3cc(C)ccc3C)on2)CC1` gave a7 integrin act 42%, Giardia kill -7, RORg inh 20%, ERG-DNA inh 6% and VP16 counter 5%.
For CCOc1cc(N2CCOCC2)c(OCC)cc1NC(=O)COC(=O)c1ccccc1OC(F)F the results were a7 integrin act 18%, Giardia kill 11 and ERG-DNA inh -1%.
`CC(SCc1ccccc1)C(=O)NN=C1CCN(C)CC1` (stereo not drawn) gave a7 integrin act 18%, Giardia kill 9, RORg inh 7.1µM* and VP16 counter 24%[0.365 µM].
For O=C1C=C(N(CCO)Cc2ccccc2)c2ccccc2C1=O the results were a7 integrin act -67%, Giardia kill 0, RORg inh 7.1µM*, ERG-DNA inh 9% and VP16 counter inconclusive.
NNC(=S)NCc1ccccc1 was read as a7 integrin act 3%, Giardia kill 8, RORg inh 2.8µM*, ERG-DNA inh 1% and VP16 counter 10µM*.
CN1CCCC1CCNc1ccc2oc3ccccc3c(=O)c2c1 (stereo not drawn) was read as a7 integrin act -31%, Giardia kill -10, RORg inh 8.9µM*, ERG-DNA inh -6% and VP16 counter inconclusive.
